Experimental data reported in PubChem BioAssay (Tox21).
Results filed as inconclusive are left out. Where a call stands in place of a potency, no number is given. Values without a mark were called inactive. The source made the active and inactive calls. The call rests on the fitted dose curve.

assay: qHTS assay for small molecules that induce genotoxicity in human embryonic kidney cells expressing luciferase-tagged ATAD5 - cell viability (AID 651634); conditions: HEK293T ATAD5-luc cells viability, CellTiter-Fluor, 15.5 h; series mostly up to 83.3 µM; further: nearly all actives have a fitted effect of over 25% in size
Text: National Center for Advancing Translational Sciences [NCATS]
NIH Chemical Genomics Center [NCGC]
U.S. Environmental Protection Agency [EPA]
National Institutes of Environmental Health Sciences [NIEHS]
National Toxicology Program [NTP]
U.S. Food and Drug Administration [FDA]
Enhanced Level of Genome Instability Gene 1 (ELG1; human ATAD5) protein levels increase in response to various types of DNA damage. Using a luciferase reporter-gene tagged with ElG1, a cell-based assay [developed by Kyungjae Myung, NHGRI, NIH] was used to measure the induction of ATAD5 in human embryonic kidney cells (HEK293T). So, increase in luciferase activity can be used to identify the compounds that cause genetic stress. In addition to genotoxicity, these cells were also used to test for cytotoxicity by measuring the protease activity within live cells.
Tox21 Assay Protocol Summary:
For cytotoxicity screening, 2,000 cells in 5 uL/well were dispensed into white, solid-bottom 1536-well plates using a Multidrop Combi (Thermo Scientific) dispenser. Following transfer of 23 nL compound or DMSO vehicle by a pin tool, the plates were incubated 15.5 hr at 37C and 5% CO2. 1 ul CellTiter-Fluor reagent (Promega, Madison, WI) was then added to each plate and following 30 min incubation at 37C, fluorescence intensity was quantified on a ViewLux CCD-based plate reader.

Row | SMILES | Potency | activity, negative = cytotoxicity
1 | C#C[C@]1(O)CC[C@H]2[C@@H]3CCC4=CC(=O)CC[C@@H]4[C@H]3CC[C@@]21C | inactive | –
2 | CCCCCC(N)=O | inactive | –
3 | CCCCC(CC)COC(=O)C(C#N)=C(c1ccccc1)c1ccccc1 (stereo not given) | inactive | –
4 | Cc1ccc2oc(=O)ccc2c1 | inactive | –
5 | CCN(CC)c1ccc(C(=O)c2ccccc2C(=O)O)c(O)c1 | inactive | –
6 | O=C(O)c1cc(C(=O)O)cc(S(=O)(=O)O)c1 | inactive | –
7 | Cc1occc(=O)c1O | inactive | –
8 | CC(O)COCC(C)O (stereo not given) | inactive | –
9 | CCC(O)OCCCOC (stereo not given) | inactive | –
10 | COc1ccc2cc([C@H](C)C(=O)O)ccc2c1 | inactive | –
11 | CCCCN(CCCC)CCCC | inactive | –
12 | CCN(CC)CCCC(C)Nc1ccnc2cc(Cl)ccc12 (stereo not given) | – | -6.84% [at 8.08 µM]
13 | c1ccc2scnc2c1 | inactive | –
14 | C/C=C1/CC2C=CC1C2 (stereo not given) | inactive | –
15 | Nc1ccccc1[N+](=O)[O-] | inactive | –
16 | CSCCC=O | inactive | –
17 | O=C(O)c1cc(=O)c2c(OCC(O)COc3cccc4oc(C(=O)O)cc(=O)c34)cccc2o1 | inactive | –
18 | CC[C@H](C)C(=O)O[C@H]1C[C@@H](C)C=C2C=C[C@H](C)[C@H](CC[C@@H]3C[C@@H](O)CC(=O)O3)[C@H]21 | inactive | –
19 | CCCCCCCCCCCCCCO | inactive | –
20 | CCCCCCOCCO | inactive | –

Row | SMILES | Potency | activity, negative = cytotoxicity
21 | O=C(O)c1ccc2c(c1)C(=O)OC2=O | inactive | –
22 | CC(C)(C)[C@@H](O)[C@@H](Cc1ccc(Cl)cc1)n1cncn1 | inactive | –
23 | CCCCCC/C(C=O)=C\c1ccccc1 | inactive | –
24 | CCc1ccc(CCOc2ccc(CC3SC(=O)NC3=O)cc2)nc1 (stereo not given) | inactive | –
25 | O=C(OCCOCCOC(=O)c1ccccc1)c1ccccc1 | inactive | –
26 | CN(C)CCC(c1ccc(Cl)cc1)c1ccccn1 (stereo not given) | inactive | –
27 | C=C(C)C(=O)O[C@H]1C[C@@H]2CC[C@@]1(C)C2(C)C | inactive | –
28 | CC1CCC(C(C)C)C(O)C1 (stereo not given) | inactive | –
29 | O=C(CC(C(=O)OC1CCCCC1)S(=O)(=O)O)OC1CCCCC1 (stereo not given) | inactive | –
30 | CN(C)CCOCCN(C)C | inactive | –
31 | CCCCCCCCCC | inactive | –
32 | CC(C)(N)CO | inactive | –
33 | O=C(O)[C@H](O)[C@@H](O)[C@H](O)[C@H](O)CO | inactive | –
34 | CCCCC(CC)COC(=O)CS (stereo not given) | inactive | –
35 | Cc1cnc(C(=O)NCCc2ccc(S(=O)(=O)NC(=O)NC3CCCCC3)cc2)cn1 | inactive | –
36 | COS(C)(=O)=O | inactive | –
37 | CCOC(=O)NNc1nncc2ccccc12 | inactive | –
38 | OC[C@H]1O[C@@](CO)(O[C@H]2O[C@H](CO)[C@@H](O)[C@H](O)[C@H]2O)[C@@H](O)[C@@H]1O | inactive | –
39 | OCC(CO)(CBr)CBr | inactive | –
40 | Cc1ccc(S(N)(=O)=O)cc1 | inactive | –
